Laboratory results as given in PubChem BioAssay (EPA / NIEHS).
Records with an inconclusive call do not appear. Calls of active or inactive are those of the source. The calls were made as follows, unless noted: active = hit-call score of the fitted dose curve at least 0.9, where 1 is the maximum; inactive = score below 0.9.

Assays:
[1] = ATG_TAL_CIS: Attagene CIS-FACTORIAL HepG2 Assay for human TAL Basal Promoter (AID 2282966); conditions: HepG2 Attagene cis-factorial TAL promoter reporter; actives raise or lower the signal;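 also: background control endpoint measuring basal TAL promoter reporter mRNA not a specific factor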
In short: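 Transiently transfected HepG2 (cis-regulated reporter units), 24 h treatment, mRNA read by fluorescent CE after RT-PCR; bidirectional fit, DMSO baseline.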

[2] = ATG_TGFb_CIS: Attagene CIS-FACTORIAL HepG2 Assay for human Transforming Growth Factor (TGF) (AID 2282967); conditions: HepG2 Attagene CIS TGFb reporter, mRNA transcription; actives raise or lower the signal
In short: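 Readout: fluorescently labeled reporter cDNA fragments resolved by capillary electrophoresis after RT-PCR. Transfected HepG2 cells dosed for 24 h; endogenous TF activity at TGFB1-linked cis element; gain or loss fitted relative to DMSO.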

[3] = ATG_VDRE_CIS: Attagene CIS-FACTORIAL HepG2 Assay for human Vitamin D Receptor Element (VDRE) (AID 2282968); conditions: HepG2 VDRE cis-reporter transcription, actives raise or lower the signal
In short: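 Readout is VDRE-driven reporter mRNA reflecting endogenous factor activity in human HepG2 cells, sampled 24 h post-dose. Quantification used labelled RT-PCR products separated by capillary electrophoresis; bidirectional analysis relative to DMSO.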

[4] = biological target: Estrogen receptor (Homo sapiens) (UniProt P03372); test: ATG_ERa_TRANS: Attagene TRANS-FACTORIAL HepG2 Assay for human Estrogen Receptor alpha (ERa) (AID 2282970; active = hit-call score of the fitted dose curve at least 0.9, where 1 is the maximum); conditions: HepG2 Attagene TRANS ERa GAL4 reporter, mRNA
In short: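 One of 30 multiplexed endpoints from a HepG2 TRANS system, this one reports ERa-Gal4-driven reporter mRNA. Transcripts were quantified 24 hours post-dosing by fluorescent RT-PCR and capillary electrophoresis, with activity scored as induction over DMSO.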

[5] = biological target: X-box-binding protein 1 (Homo sapiens) (UniProt P17861); test: ATG_Xbp1_CIS: Attagene CIS-FACTORIAL HepG2 Assay for human X-box Binding Protein 1 (XBP1) (AID 2282972); conditions: HepG2 XBP1 cis-element reporter, Attagene multiplex; actives raise or lower the signal
In short: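 Read-out: fluorescent reporter mRNA fragments resolved by capillary electrophoresis after RT-PCR. Human HepG2 liver cells carried transfected cis-promoter reporter units and were exposed to chemicals for 24 hours. Gain or loss of signal fitted relative to DMSO baseline.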

[6] = biological target: Glucocorticoid receptor (Homo sapiens) (UniProt P04150); test: ATG_GR_TRANS: Attagene TRANS-FACTORIAL HepG2 Assay for human Glucocorticoid Receptor (GR) (AID 2282978; active = hit-call score of the fitted dose curve at least 0.9, where 1 is the maximum;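 also: activators score as hits since higher reporter transcript over DMSO is fitted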); conditions: HepG2 Attagene TRANS GR reporter, mRNA transcription
In short: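 Multiplexed TRANS reporter system, HepG2; 24 h exposure; RNA → oligo(dT) RT → reporter-specific PCR → 6-FAM primer extension → HpaI cut → CE fluorescence. Gain-of-signal vs DMSO.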

[7] = biological target: Oxysterols receptor LXR-beta (Homo sapiens) (UniProt P55055); test: ATG_LXRb_TRANS: Attagene TRANS-FACTORIAL HepG2 Assay for human Liver X Receptor beta (LXRb) (AID 2282981; active = hit-call score of the fitted dose curve at least 0.9, where 1 is the maximum); conditions: HepG2 Attagene TRANS GAL4-LXRb reporter, mRNA
In short: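 After 24 h chemical treatment of transfected HepG2 cells carrying exogenous NR-Gal4 chimeras, reporter mRNA was quantified by fluorescent RT-PCR and capillary electrophoresis; activity taken as increase over DMSO controls.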

[8] = ATG_M_06_TRANS: Attagene TRANS-FACTORIAL HepG2 Assay for M06 Transcription Factor (Internal Marker) (AID 2282983; active = hit-call score of the fitted dose curve at least 0.9, where 1 is the maximum;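 also: reporter transcript level by RT-PCR then capillary electrophoresis fluorescence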); conditions: HepG2 Attagene TRANS M06 internal marker reporter
In short: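 In this multiplexed HepG2 system, compounds are incubated 24 h with cells carrying GAL4-UAS reporter units. Reporter RNA is amplified and resolved by capillary electrophoresis, and induction is scored against DMSO.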

[9] = ATG_M_32_TRANS: Attagene TRANS-FACTORIAL HepG2 Assay for M32 Transcription Factor (Internal Marker) (AID 2282984; active = hit-call score of the fitted dose curve at least 0.9, where 1 is the maximum;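 also: transcript level of a background control reporter unit measured by RT-PCR and capillary electrophoresis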); conditions: HepG2 Attagene TRANS M32 internal marker reporter
In short: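 Internal background reporter in transfected HepG2: after 24 h chemical exposure, RNA reverse-transcribed, reporter cDNA amplified, fluorescently labelled and HpaI-cut, then sized by capillary electrophoresis. Gain of signal fitted against DMSO control.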

[10] = biological target: Transcriptional activator Myb (Homo sapiens) (UniProt P10242); test: ATG_Myb_CIS: Attagene CIS-FACTORIAL HepG2 Assay for human Myeloblastosis (Myb) Proto-Oncogene Transcription Factor (AID 2282986); conditions: HepG2 Attagene CIS-FACTORIAL Myb reporter transcription; actives raise or lower the signal
In short: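 Endogenous transcription factor activity at a Myb-responsive cis element is reported in human liver HepG2 cells after 24 h chemical treatment. Reporter mRNA is detected by RT-PCR and capillary electrophoresis fluorescence, with DMSO as baseline.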

[11] = biological target: Nuclear respiratory factor 1 (Homo sapiens) (UniProt Q16656); test: ATG_NRF1_CIS: Attagene CIS-FACTORIAL HepG2 Assay for human Nuclear Respiratory Factor 1 (NRF1) Orphan Gene (AID 2282987); conditions: HepG2 NRF1 cis-element reporter, Attagene multiplex; actives raise or lower the signal
In short: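 Human hepatoma HepG2 cells carrying transfected promoter-regulated reporter units were incubated with test chemicals for 24 h. Reporter transcripts were measured by RT-PCR plus capillary electrophoresis, and endpoints derived by bidirectional fitting with DMSO as baseline.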

[12] = biological target: Hepatocyte nuclear factor 4-alpha (Homo sapiens) (UniProt P41235); test: ATG_HNF4a_TRANS: Attagene TRANS-FACTORIAL HepG2 Assay for human Hepatocyte Nuclear Factor 4 alpha (HNF4a) (AID 2282982; active = hit-call score of the fitted dose curve at least 0.9, where 1 is the maximum); conditions: HepG2 HNF4a transactivation reporter, mRNA readout
In short: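 Activity of an exogenous HNF4a–Gal4 fusion scored as induced GAL4-UAS reporter transcripts after 24 h chemical exposure of transfected human HepG2 cells. Read-out via RT-PCR with 6-FAM labelling and capillary electrophoresis; rise over DMSO baseline.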

[13] = biological target: Nuclear receptor subfamily 4 group A member 2 (Homo sapiens) (UniProt P43354); test: ATG_NURR1_TRANS: Attagene TRANS-FACTORIAL HepG2 Assay for human Nuclear Receptor Related Protein 1 (NURR1) (AID 2282985; active = hit-call score of the fitted dose curve at least 0.9, where 1 is the maximum); conditions: HepG2 Attagene TRANS reporter, mRNA readout
In short: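 Reporter transcript induction, measured by RT-PCR with fluorescent labelling, HpaI digestion and capillary electrophoresis, after 24 hr dosing of human HepG2 cells transiently expressing an exogenous NR-Gal4 fusion with GAL4-UAS-driven reporters; DMSO as baseline.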

[14] = biological target: Steroid hormone receptor ERR1 (Homo sapiens) (UniProt P11474); test: ATG_ERRa_TRANS: Attagene TRANS-FACTORIAL HepG2 Assay for human Estrogen-Related Receptor alpha (ERRa) (AID 2282971; active = hit-call score of the fitted dose curve at least 0.9, where 1 is the maximum); conditions: HepG2 Attagene TRANS reporter, ERRa transactivation
In short: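 HepG2 cells transiently transfected with multiplexed GAL4-UAS reporter units reading chimeric ERRa-Gal4 activity; 24 h compound exposure. Reporter mRNA measured by RT-PCR, 6-FAM labelling, HpaI digest and capillary electrophoresis; gain of signal fitted versus DMSO baseline.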

[15] = biological target: Oxysterols receptor LXR-alpha (Homo sapiens) (UniProt Q13133); test: ATG_LXRa_TRANS: Attagene TRANS-FACTORIAL HepG2 Assay for human Liver X Receptor alpha (LXRa) (AID 2282980; active = hit-call score of the fitted dose curve at least 0.9, where 1 is the maximum); conditions: HepG2 Attagene TRANS reporter, LXRa transactivation
In short: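 HepG2 cells were transiently transfected with multiplexed reporter units driven by chimeric LXRa–GAL4 fusion proteins, then dosed for 24 h. Reporter mRNA was quantified by RT-PCR, fluorescent labelling and capillary electrophoresis; gain of signal fitted against DMSO baseline.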

[16] = ATG_M_19_TRANS: Attagene TRANS-FACTORIAL HepG2 Assay for M19 Transcription Factor (Internal Marker) (AID 2282974; active = hit-call score of the fitted dose curve at least 0.9, where 1 is the maximum); conditions: HepG2 Attagene TRANS-FACTORIAL M19 internal marker reporter
In short: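 After transfection of HepG2 with GAL4-UAS-driven reporter constructs, cells are dosed for 24 h. Total RNA is reverse-transcribed, reporter sequences PCR-amplified and labelled, then HpaI-digested and sized by capillary electrophoresis.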

[17] = ATG_GAL4_TRANS: Attagene TRANS-FACTORIAL HepG2 Assay for GAL4 (Internal Marker) (AID 2282976; active = hit-call score of the fitted dose curve at least 0.9, where 1 is the maximum); conditions: HepG2 Attagene TRANS GAL4 internal marker reporter
In short: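 HepG2 cells transiently transfected with multiplexed GAL4-UAS reporter constructs were dosed for 24 h. Reporter mRNA was measured by RT-PCR, 6-FAM primer extension, HpaI digestion and capillary electrophoresis, and gain of signal was fitted relative to DMSO.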

[18] = biological target: Estrogen-related receptor gamma (Homo sapiens) (UniProt P62508); test: ATG_ERRg_TRANS: Attagene TRANS-FACTORIAL HepG2 Assay for human Estrogen-Related Receptor gamma (ERRg) (AID 2282977; active = hit-call score of the fitted dose curve at least 0.9, where 1 is the maximum;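 also: hits increase reporter signal over DMSO so potencies reflect activators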); conditions: HepG2 Attagene TRANS reporter, ERRg transactivation
In short: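 Induction of reporter transcripts through a chimeric NR-Gal4 protein is quantified in transfected human HepG2 liver cells after 24 h chemical exposure, using RT-PCR with capillary electrophoresis detection and DMSO as baseline.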

[19] = biological target: Bile acid receptor (Homo sapiens) (UniProt Q96RI1); test: ATG_FXR_TRANS: Attagene TRANS-FACTORIAL HepG2 Assay for Farnesoid X Receptor (FXR) (AID 2282979; active = hit-call score of the fitted dose curve at least 0.9, where 1 is the maximum;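 also: hits raise reporter mRNA above DMSO so AC50 marks FXR activation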); conditions: HepG2 Attagene TRANS FXR-GAL4 reporter transcription
In short: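 HepG2 cells transiently transfected with reporter constructs in which a chimeric FXR-GAL4 protein drives a GAL4-UAS reporter; 24 h compound exposure. Reporter mRNA measured by RT-PCR, FAM labelling, HpaI digestion and capillary electrophoresis; gain-of-signal versus DMSO.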

Measured: AC50

Glucocorticoid receptor (Homo sapiens), sequence (P04150 whole entry, looked up): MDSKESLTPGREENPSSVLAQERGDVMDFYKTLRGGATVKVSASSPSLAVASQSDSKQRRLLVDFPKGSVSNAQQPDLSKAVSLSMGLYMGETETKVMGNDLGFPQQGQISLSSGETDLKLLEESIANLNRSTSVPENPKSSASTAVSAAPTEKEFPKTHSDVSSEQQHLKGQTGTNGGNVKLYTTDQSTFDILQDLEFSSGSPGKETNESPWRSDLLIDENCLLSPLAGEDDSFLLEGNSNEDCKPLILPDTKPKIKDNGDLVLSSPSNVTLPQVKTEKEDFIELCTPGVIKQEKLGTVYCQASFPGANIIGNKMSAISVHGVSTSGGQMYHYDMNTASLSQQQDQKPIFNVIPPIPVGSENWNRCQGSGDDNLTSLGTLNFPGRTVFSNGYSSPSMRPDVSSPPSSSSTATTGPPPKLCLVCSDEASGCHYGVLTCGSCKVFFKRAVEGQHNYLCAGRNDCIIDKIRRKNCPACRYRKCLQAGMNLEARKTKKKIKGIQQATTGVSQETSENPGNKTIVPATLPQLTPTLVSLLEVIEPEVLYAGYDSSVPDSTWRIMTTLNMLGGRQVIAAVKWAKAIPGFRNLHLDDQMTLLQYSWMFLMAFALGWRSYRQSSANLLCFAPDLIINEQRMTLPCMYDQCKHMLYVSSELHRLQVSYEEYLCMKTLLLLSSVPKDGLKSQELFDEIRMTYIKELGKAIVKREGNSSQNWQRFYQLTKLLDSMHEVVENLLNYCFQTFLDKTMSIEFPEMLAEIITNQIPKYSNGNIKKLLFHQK
Transcriptional activator Myb (Homo sapiens), sequence (P10242 whole entry, looked up): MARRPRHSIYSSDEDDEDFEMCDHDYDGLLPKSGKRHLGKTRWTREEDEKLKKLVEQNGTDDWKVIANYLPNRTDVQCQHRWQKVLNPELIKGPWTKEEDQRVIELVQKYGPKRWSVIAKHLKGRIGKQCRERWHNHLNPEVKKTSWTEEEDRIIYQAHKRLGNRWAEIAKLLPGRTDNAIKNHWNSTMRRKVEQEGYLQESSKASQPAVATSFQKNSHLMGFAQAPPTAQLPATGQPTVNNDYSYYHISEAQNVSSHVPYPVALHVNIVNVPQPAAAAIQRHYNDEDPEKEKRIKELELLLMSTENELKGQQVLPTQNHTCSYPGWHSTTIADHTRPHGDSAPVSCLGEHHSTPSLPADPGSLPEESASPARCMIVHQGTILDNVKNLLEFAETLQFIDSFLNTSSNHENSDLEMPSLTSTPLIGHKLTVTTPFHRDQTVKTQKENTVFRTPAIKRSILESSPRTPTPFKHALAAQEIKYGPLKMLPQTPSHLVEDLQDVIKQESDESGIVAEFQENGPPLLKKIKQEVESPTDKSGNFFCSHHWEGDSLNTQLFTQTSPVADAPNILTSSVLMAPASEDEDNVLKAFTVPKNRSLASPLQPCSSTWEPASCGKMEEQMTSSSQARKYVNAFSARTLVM
Oxysterols receptor LXR-beta (Homo sapiens), sequence (P55055 whole entry, looked up, the tested form may be a part): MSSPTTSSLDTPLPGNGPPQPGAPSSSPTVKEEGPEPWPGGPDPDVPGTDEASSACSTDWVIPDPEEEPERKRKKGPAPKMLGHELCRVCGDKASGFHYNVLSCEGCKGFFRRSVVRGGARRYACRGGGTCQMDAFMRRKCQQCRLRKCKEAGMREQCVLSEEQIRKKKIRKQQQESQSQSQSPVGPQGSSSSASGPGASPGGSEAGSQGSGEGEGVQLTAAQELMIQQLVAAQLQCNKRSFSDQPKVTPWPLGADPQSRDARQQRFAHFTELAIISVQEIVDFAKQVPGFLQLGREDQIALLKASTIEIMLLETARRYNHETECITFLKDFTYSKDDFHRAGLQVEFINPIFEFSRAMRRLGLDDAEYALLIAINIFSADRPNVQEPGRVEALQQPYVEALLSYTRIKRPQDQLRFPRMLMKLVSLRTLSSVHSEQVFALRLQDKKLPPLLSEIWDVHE
X-box-binding protein 1 (Homo sapiens), sequence (P17861 whole entry, looked up, the tested form may be a part): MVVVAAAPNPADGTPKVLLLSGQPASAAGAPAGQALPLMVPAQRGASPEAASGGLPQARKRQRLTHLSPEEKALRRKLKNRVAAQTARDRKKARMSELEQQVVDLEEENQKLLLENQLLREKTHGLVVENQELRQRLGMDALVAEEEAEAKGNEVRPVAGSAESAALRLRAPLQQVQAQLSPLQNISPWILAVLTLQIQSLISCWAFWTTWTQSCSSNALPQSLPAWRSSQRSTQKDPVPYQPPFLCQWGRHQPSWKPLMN
Hepatocyte nuclear factor 4-alpha (Homo sapiens), sequence (P41235 whole entry, looked up, the tested form may be a part): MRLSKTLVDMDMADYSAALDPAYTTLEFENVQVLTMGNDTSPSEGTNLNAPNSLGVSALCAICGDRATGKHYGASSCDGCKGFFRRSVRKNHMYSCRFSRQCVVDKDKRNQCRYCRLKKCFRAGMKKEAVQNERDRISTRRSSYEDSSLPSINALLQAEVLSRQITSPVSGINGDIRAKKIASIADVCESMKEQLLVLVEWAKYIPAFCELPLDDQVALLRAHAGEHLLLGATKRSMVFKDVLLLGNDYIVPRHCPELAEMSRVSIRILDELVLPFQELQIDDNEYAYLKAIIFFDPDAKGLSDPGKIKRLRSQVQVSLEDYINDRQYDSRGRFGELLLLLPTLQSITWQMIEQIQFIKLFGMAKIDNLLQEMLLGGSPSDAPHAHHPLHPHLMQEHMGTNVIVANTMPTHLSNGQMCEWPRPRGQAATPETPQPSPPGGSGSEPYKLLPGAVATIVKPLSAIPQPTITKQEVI
Oxysterols receptor LXR-alpha (Homo sapiens), sequence (Q13133 whole entry, looked up, the tested form may be a part): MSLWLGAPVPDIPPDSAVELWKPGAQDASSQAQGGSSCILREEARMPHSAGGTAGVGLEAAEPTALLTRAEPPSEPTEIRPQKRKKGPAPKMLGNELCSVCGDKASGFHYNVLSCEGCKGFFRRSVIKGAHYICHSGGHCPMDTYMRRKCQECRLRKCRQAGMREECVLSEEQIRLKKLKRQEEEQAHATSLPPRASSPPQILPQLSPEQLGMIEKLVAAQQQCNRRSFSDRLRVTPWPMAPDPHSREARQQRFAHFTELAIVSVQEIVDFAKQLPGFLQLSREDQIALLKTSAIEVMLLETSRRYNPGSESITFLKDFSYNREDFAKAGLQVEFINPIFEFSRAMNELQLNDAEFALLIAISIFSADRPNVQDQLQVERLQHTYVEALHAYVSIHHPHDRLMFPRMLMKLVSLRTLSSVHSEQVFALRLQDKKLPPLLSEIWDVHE
Nuclear respiratory factor 1 (Homo sapiens), sequence (Q16656 whole entry, looked up): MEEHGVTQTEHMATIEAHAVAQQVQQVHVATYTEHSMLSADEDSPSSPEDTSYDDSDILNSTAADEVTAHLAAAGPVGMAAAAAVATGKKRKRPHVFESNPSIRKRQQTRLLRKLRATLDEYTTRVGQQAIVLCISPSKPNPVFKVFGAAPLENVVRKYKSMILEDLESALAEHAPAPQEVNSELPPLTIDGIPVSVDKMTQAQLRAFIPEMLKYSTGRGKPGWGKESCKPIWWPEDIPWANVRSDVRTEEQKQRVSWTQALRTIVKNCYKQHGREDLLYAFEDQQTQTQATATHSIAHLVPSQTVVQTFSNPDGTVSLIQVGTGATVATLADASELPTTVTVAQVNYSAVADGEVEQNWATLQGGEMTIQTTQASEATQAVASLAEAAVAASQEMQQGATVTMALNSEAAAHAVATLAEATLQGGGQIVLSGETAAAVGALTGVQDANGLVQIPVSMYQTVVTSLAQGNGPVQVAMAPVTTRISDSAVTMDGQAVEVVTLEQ
Nuclear receptor subfamily 4 group A member 2 (Homo sapiens), sequence (P43354 whole entry, looked up, the tested form may be a part): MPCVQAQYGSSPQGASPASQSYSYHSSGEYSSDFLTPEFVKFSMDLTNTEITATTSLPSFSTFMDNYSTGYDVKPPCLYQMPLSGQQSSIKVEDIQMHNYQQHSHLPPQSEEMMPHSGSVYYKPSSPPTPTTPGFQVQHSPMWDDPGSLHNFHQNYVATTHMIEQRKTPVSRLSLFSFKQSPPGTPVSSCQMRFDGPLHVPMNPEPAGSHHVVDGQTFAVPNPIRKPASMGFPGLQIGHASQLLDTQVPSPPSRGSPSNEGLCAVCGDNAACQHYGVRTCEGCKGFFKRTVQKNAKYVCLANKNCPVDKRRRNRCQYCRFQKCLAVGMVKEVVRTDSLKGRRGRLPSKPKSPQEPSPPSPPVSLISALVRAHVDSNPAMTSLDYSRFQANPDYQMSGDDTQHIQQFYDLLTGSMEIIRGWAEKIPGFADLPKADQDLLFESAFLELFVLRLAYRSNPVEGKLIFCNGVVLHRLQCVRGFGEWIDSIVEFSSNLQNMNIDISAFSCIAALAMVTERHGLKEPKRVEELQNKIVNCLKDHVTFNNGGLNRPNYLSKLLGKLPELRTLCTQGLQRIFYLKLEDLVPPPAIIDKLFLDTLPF
Steroid hormone receptor ERR1 (Homo sapiens), sequence (P11474 whole entry, looked up, the tested form may be a part): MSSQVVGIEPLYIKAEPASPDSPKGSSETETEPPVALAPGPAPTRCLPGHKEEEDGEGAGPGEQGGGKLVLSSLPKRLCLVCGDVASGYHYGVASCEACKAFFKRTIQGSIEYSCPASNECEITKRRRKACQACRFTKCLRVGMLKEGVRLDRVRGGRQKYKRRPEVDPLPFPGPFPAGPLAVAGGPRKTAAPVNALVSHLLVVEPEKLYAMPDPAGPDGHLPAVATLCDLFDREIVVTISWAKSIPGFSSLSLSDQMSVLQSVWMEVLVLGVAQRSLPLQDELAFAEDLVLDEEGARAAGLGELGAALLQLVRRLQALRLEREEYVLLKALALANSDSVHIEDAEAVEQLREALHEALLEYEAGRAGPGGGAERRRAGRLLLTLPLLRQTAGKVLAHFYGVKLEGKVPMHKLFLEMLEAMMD

CC1(C)O[C@@H]2C[C@H]3[C@@H]4C[C@H](F)C5=CC(=O)C=C[C@]5(C)[C@@]4(F)[C@@H](O)C[C@]3(C)[C@]2(C(=O)CO)O1
active: [4] 9.67 µM | [6] 52.5 nM
inactive: [1] | [2] | [3] | [5] | [7] | [8] | [9] | [10] | [11]

CCC(=O)Oc1ccc(/C(CC)=C(\CC)c2ccc(OC(=O)CC)cc2)cc1
active: [3] 4.32 µM | [4] 0.54 µM | [5] 27.5 µM | [13] 26.1 µM | [11] 26.9 µM
inactive: [1] | [2] | [6] | [7] | [12] | [8]

COCCCOCCCOC
inactive: [1] | [2] | [3] | [14] | [5] | [15] | [7] | [12] | [9] | [10] | [11]

CC(C)(C)c1n[nH]c(=O)n(N)c1=O
inactive: [1] | [2] | [3] | [5] | [16] | [17] | [18] | [6] | [7] | [8] | [10] | [11]

CCOCC(=O)O
inactive: [1] | [2] | [3] | [14] | [5] | [16] | [15] | [10] | [11]

CC(C)c1ccc2c(C(C)C)cc(C(C)C)c(S(=O)(=O)O)c2c1
inactive: [1] | [2] | [5] | [17] | [19] | [9] | [10] | [11]
active: [3] 8.94 µM | [4] 45.4 µM | [13] 48 µM

CCCCCC(C)O (centres undefined)
inactive: [1] | [2] | [3] | [4] | [5] | [17] | [15] | [7] | [8] | [10] | [11]

CC(=O)OC(C)C
inactive: [1] | [2] | [3] | [4] | [5] | [6] | [8] | [13] | [10] | [11]

N=c1ccn2c(n1)O[C@H]1[C@H](O)[C@@H](CO)O[C@H]12
inactive: [1] | [2] | [3] | [14] | [5] | [6] | [7] | [12] | [9] | [10] | [11]

C[Si](C)(C)O[Si](O)(O)O
inactive: [1] | [2] | [3] | [4] | [5] | [6] | [19] | [15] | [8] | [13] | [10] | [11]

C=CC(C)(C)C
inactive: [1] | [2] | [3] | [14] | [5] | [16] | [17] | [9] | [10] | [11]
